Measurements published in ChEMBL document CHEMBL2218924, “A broad activity screen in support of a chemogenomic map for kinase signalling research and drug discovery” (Biochem J, 2013).

Assays:
[1] = biological target: T1, Casein kinase II (Homo sapiens) (UniProt P67870+P68400+P19784); conditions: at 1 µM
[2] = biological target: T1, Casein kinase II (Homo sapiens); conditions: at 10 µM
[3] = biological target: Casein kinase II subunit alpha' (Homo sapiens) (UniProt P19784); conditions: at 1 µM
[4] = biological target: Casein kinase II subunit alpha' (Homo sapiens) (UniProt P19784); conditions: at 10 µM
[5] = biological target: Dual specificity protein kinase CLK2 (Homo sapiens) (UniProt P49760); conditions: at 1 µM
[6] = biological target: Dual specificity protein kinase CLK2 (Homo sapiens) (UniProt P49760); conditions: at 10 µM
[7] = biological target: Dual specificity protein kinase CLK3 (Homo sapiens) (UniProt P49761); conditions: at 1 µM
[8] = biological target: Dual specificity protein kinase CLK3 (Homo sapiens) (UniProt P49761); conditions: at 10 µM
[9] = biological target: Tyrosine-protein kinase CSK (Homo sapiens) (UniProt P41240); conditions: at 1 µM
[10] = biological target: Tyrosine-protein kinase CSK (Homo sapiens) (UniProt P41240); conditions: at 10 µM

T1 sequence (P19784 whole entry, looked up): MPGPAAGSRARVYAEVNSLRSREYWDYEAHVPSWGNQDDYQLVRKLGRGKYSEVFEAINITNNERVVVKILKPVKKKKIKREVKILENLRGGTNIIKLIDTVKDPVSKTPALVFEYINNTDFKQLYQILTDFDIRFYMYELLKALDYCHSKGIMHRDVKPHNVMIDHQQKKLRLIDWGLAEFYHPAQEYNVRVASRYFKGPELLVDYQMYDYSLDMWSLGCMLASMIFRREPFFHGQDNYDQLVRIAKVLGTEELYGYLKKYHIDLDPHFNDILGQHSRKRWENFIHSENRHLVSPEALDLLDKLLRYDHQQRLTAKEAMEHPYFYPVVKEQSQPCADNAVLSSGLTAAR
T1 sequence (P67870 whole entry, looked up): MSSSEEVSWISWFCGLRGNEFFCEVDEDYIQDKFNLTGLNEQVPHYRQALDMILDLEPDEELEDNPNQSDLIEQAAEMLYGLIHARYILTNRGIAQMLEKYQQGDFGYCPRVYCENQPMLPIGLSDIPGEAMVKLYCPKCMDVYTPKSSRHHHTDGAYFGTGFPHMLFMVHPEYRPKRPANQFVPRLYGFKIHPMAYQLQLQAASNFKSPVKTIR
T1 sequence (P68400 whole entry, looked up): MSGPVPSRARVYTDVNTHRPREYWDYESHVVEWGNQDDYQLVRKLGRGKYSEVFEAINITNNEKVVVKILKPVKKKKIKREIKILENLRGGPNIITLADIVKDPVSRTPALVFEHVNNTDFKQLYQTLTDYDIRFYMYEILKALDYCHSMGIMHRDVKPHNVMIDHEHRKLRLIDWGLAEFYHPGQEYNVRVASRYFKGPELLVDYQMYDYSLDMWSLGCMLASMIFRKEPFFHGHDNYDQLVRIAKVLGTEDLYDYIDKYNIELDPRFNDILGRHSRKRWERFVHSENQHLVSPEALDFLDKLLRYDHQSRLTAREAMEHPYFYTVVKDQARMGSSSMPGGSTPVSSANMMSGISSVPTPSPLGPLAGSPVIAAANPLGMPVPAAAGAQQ
Chain of Casein kinase II subunit alpha' (Homo sapiens) (P19784 whole entry, looked up): as the sequence (P19784 whole entry, looked up) above
Chain of Tyrosine-protein kinase CSK (Homo sapiens) (P41240 2-450 limits assumed): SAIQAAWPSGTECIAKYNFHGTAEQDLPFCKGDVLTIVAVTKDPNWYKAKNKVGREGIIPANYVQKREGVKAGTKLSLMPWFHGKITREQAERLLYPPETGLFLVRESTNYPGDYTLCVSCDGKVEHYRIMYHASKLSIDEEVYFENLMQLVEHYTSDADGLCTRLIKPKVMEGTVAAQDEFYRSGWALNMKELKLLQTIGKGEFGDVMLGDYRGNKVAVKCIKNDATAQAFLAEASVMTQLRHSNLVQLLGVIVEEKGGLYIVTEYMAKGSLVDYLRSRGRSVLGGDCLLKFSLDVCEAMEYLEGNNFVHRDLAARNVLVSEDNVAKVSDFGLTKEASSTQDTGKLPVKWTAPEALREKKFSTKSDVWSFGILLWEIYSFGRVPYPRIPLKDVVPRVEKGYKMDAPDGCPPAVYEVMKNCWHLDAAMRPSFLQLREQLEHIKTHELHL
Chain of Dual specificity protein kinase CLK2 (Homo sapiens) (P49760 whole entry, looked up): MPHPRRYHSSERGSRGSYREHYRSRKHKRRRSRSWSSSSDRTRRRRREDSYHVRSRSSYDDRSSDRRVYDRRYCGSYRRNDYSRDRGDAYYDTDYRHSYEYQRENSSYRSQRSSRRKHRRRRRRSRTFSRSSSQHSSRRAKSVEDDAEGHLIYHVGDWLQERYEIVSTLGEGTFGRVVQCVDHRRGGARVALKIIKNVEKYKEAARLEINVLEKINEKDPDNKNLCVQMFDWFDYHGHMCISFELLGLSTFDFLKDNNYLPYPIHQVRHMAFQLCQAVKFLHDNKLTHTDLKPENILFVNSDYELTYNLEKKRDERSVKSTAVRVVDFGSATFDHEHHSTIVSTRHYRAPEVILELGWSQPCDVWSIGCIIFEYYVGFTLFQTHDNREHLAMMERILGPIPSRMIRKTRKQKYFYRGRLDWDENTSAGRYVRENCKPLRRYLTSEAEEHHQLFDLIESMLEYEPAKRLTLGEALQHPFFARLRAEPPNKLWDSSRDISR
Chain of Dual specificity protein kinase CLK3 (Homo sapiens) (P49761 whole entry, looked up): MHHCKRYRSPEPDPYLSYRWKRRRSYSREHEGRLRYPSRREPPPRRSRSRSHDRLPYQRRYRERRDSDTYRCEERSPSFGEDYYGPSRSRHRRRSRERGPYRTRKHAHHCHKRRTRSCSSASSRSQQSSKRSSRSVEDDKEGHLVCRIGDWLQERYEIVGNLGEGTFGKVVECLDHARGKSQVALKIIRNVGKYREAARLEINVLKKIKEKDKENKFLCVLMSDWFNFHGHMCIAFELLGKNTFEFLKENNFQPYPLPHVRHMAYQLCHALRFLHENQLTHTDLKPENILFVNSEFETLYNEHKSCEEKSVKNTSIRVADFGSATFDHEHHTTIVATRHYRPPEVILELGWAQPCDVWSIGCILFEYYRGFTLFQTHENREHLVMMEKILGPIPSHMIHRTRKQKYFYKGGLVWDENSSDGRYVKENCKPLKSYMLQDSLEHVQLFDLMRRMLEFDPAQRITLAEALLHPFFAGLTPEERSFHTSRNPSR

CNc1cc2c(Nc3cccc(Br)c3)ncnc2cn1
residual activity [1]: 90%
residual activity [2]: 89%
residual activity [3]: 118%
residual activity [4]: 96%
residual activity [5]: 113%
residual activity [6]: 98%
residual activity [7]: 95%
residual activity [8]: 33%
residual activity [9]: 109%
residual activity [10]: 92%

COc1ccc(CNc2nc(N(CCO)CCO)nc3c2ncn3C(C)C)cc1
residual activity [1]: 96%
residual activity [2]: 101%
residual activity [3]: 100%
residual activity [4]: 107%
residual activity [5]: 48%
residual activity [6]: 18%
residual activity [7]: 87%
residual activity [8]: 62%
residual activity [9]: 106%
residual activity [10]: 96%

O=C1NC(=O)c2c1c1c3ccccc3[nH]c1c1[nH]c3cc(Br)ccc3c21
residual activity [1]: 104%
residual activity [2]: 94%
residual activity [3]: 96%
residual activity [4]: 86%
residual activity [5]: 98%
residual activity [6]: 87%
residual activity [7]: 82%
residual activity [8]: 81%
residual activity [9]: 96%
residual activity [10]: 84%

N#C/C(=C(\N)Sc1ccc(N)cc1)c1ccccc1C(F)(F)F
residual activity [1]: 96%
residual activity [2]: 99%
residual activity [3]: 108%
residual activity [4]: 104%
residual activity [5]: 97%
residual activity [6]: 94%
residual activity [7]: 95%
residual activity [8]: 92%
residual activity [9]: 106%
residual activity [10]: 87%

Cc1cc2ncc(-c3ccccc3)nc2cc1C
residual activity [6]: 98%
residual activity [7]: 98%
residual activity [8]: 96%

CC(=O)c1ccc(N2CCOCC2)cc1O
residual activity [1]: 81%
residual activity [2]: 108%
residual activity [4]: 93%
residual activity [6]: 101%
residual activity [8]: 91%

CO[C@H]1[C@@H](OC)C[C@H](C)[C@@H](OC)C2=CC(=O)C=C(NC(=O)/C(C)=C/C=C/[C@H](OC)[C@@H](OC(N)=O)/C(C)=C/[C@@H]1C)C2=O
residual activity [1]: 88%
residual activity [2]: 111%
residual activity [3]: 99%
residual activity [4]: 99%
residual activity [5]: 100%
residual activity [6]: 110%
residual activity [7]: 88%
residual activity [8]: 89%
residual activity [9]: 108%
residual activity [10]: 118%

N#Cc1cnc2cnc(NCc3cccnc3)cc2c1Nc1ccc(F)c(Cl)c1
residual activity [4]: 100%
residual activity [7]: 84%
residual activity [8]: 51%
residual activity [9]: 93%
residual activity [10]: 75%

Nc1nc(Nc2ccc(S(N)(=O)=O)cc2)nn1C(=S)Nc1c(F)cccc1F
residual activity [1]: 100%
residual activity [2]: 85%
residual activity [3]: 95%
residual activity [4]: 62%
residual activity [5]: -2%
residual activity [6]: 2%
residual activity [7]: -4%
residual activity [8]: -5%
residual activity [10]: 99%

CN(C)CCCn1cc(C2=C(c3c[nH]c4ccccc34)C(=O)NC2=O)c2ccccc21
residual activity [1]: 107%
residual activity [2]: 101%
residual activity [4]: 104%
residual activity [5]: 14%
residual activity [6]: 2%
residual activity [7]: 66%
residual activity [8]: 21%
residual activity [9]: 122%
residual activity [10]: 100%

c1ccc(-c2n[nH]c3c2oc2ccccc23)cc1
residual activity [1]: 86%
residual activity [3]: 119%
residual activity [4]: 94%
residual activity [5]: 91%
residual activity [6]: 80%
residual activity [7]: 86%
residual activity [8]: 14%

COc1cc2ncnc(N3CCN(C(=O)Nc4ccc(Oc5ccccc5)cc4)CC3)c2cc1OC
residual activity [1]: 87%
residual activity [2]: 105%
residual activity [3]: 111%
residual activity [4]: 65%
residual activity [5]: 84%
residual activity [6]: 55%
residual activity [7]: 64%
residual activity [8]: 68%
residual activity [9]: 109%
residual activity [10]: 113%

Nc1cccc(-c2cc3c(Oc4cccc(O)c4)ncnc3[nH]2)c1
residual activity [1]: 101%
residual activity [2]: 105%
residual activity [5]: 93%
residual activity [6]: 50%
residual activity [7]: 75%
residual activity [8]: 63%
residual activity [9]: 79%
residual activity [10]: 21%

Cn1cnc2cc3c(Nc4cccc(Br)c4)ncnc3cc21
residual activity [1]: 87%
residual activity [2]: 119%
residual activity [3]: 126%
residual activity [4]: 89%
residual activity [5]: 106%
residual activity [6]: 75%
residual activity [7]: 91%
residual activity [8]: 112%
residual activity [9]: 105%
residual activity [10]: 97%

COc1cc2ncc(-c3ccccc3)nc2cc1OC
residual activity [7]: 92%
residual activity [8]: 81%
residual activity [10]: 94%

COc1cc2ncnc(Nc3ccc(Oc4ccccc4)cc3)c2cc1OC
residual activity [1]: 93%
residual activity [2]: 100%
residual activity [3]: 114%
residual activity [4]: 108%
residual activity [5]: 108%
residual activity [6]: 106%
residual activity [7]: 82%
residual activity [8]: 99%
residual activity [9]: 12%
residual activity [10]: 3%

c1ccc2c(-c3ccncc3)c[nH]c2c1
residual activity [1]: 78%
residual activity [2]: 95%
residual activity [4]: 90%
residual activity [5]: 112%
residual activity [6]: 85%
residual activity [7]: 87%
residual activity [8]: 108%

O=Nc1c(-c2c(O)[nH]c3ccccc23)[nH]c2ccccc12
residual activity [1]: 112%
residual activity [2]: 78%
residual activity [3]: 102%
residual activity [4]: 58%
residual activity [5]: 14%
residual activity [6]: 4%
residual activity [7]: 79%
residual activity [8]: 54%
residual activity [9]: 101%
residual activity [10]: 78%

COc1cccc(-c2cc(=O)c3ccccc3o2)c1N
residual activity [1]: 94%
residual activity [2]: 96%
residual activity [3]: 119%
residual activity [4]: 106%
residual activity [5]: 116%
residual activity [6]: 105%
residual activity [7]: 90%
residual activity [8]: 71%
residual activity [9]: 104%
residual activity [10]: 111%

CO[C@@H]1[C@H](N(C)C(=O)c2ccccc2)C[C@H]2O[C@]1(C)n1c3ccccc3c3c4c(c5c6ccccc6n2c5c31)C(=O)NC4
residual activity [1]: 73%
residual activity [2]: 97%
residual activity [3]: 117%
residual activity [4]: 102%
residual activity [5]: 17%
residual activity [6]: 9%
residual activity [8]: 4%
residual activity [9]: 82%
residual activity [10]: 78%

COc1ccc(S(=O)(=O)N(CCO)c2ccccc2CN(C)C/C=C/c2ccc(Cl)cc2)cc1
residual activity [1]: 89%
residual activity [2]: 94%
residual activity [3]: 106%
residual activity [4]: 95%
residual activity [5]: 127%
residual activity [6]: 102%
residual activity [7]: 89%
residual activity [8]: 86%
residual activity [9]: 115%
residual activity [10]: 84%

C[C@@H](N)[C@H]1CC[C@H](C(=O)Nc2ccncc2)CC1
residual activity [2]: 87%
residual activity [3]: 93%
residual activity [5]: 97%
residual activity [6]: 66%
residual activity [7]: 99%
residual activity [8]: 90%
residual activity [9]: 106%
residual activity [10]: 93%

CCN(CC)CCCCN1c2ccccc2Oc2ccc(Cl)cc21
residual activity [1]: 104%
residual activity [2]: 103%
residual activity [3]: 137%
residual activity [4]: 101%
residual activity [5]: 117%
residual activity [6]: 127%
residual activity [7]: 89%
residual activity [8]: 92%
residual activity [9]: 113%
residual activity [10]: 102%

Nc1n[nH]c2nnc(-c3c(-c4ccccc4)nn4ccccc34)cc12
residual activity [1]: 98%
residual activity [2]: 85%
residual activity [3]: 101%
residual activity [4]: 92%
residual activity [5]: 98%
residual activity [6]: 84%
residual activity [7]: 84%
residual activity [8]: 90%
residual activity [9]: 107%
residual activity [10]: 103%

Cc1ccc(NC2=CC(=O)c3sc(C)nc3C2=O)cc1
residual activity [1]: 100%
residual activity [2]: 101%
residual activity [3]: 100%
residual activity [4]: 107%
residual activity [5]: 111%
residual activity [6]: 109%
residual activity [7]: 95%
residual activity [8]: 88%
residual activity [9]: 98%
residual activity [10]: 95%

CN(C)c1ccc(/C=C2\C(=O)Nc3ccccc32)cc1
residual activity [1]: 87%
residual activity [2]: 108%
residual activity [3]: 115%
residual activity [4]: 96%
residual activity [5]: 86%
residual activity [6]: 48%
residual activity [7]: 77%
residual activity [8]: 13%
residual activity [9]: 116%
residual activity [10]: 119%

CC#CC(=O)Nc1cc2c(Nc3ccc(F)c(Cl)c3)ncnc2cn1
residual activity [1]: 78%
residual activity [2]: 114%
residual activity [3]: 120%
residual activity [4]: 86%
residual activity [5]: 103%
residual activity [6]: 88%
residual activity [7]: 83%
residual activity [8]: 125%
residual activity [9]: 103%
residual activity [10]: 99%

COc1cc2ncnc(Nc3ccc(NC(=O)c4ccccc4)cc3)c2cc1OC
residual activity [1]: 98%
residual activity [2]: 111%
residual activity [3]: 110%
residual activity [4]: 107%
residual activity [5]: 107%
residual activity [6]: 82%
residual activity [7]: 83%
residual activity [8]: 39%
residual activity [10]: 92%

Cc1cccc(-c2[nH]c(C(C)(C)C)nc2-c2ccc3c(c2)OCO3)n1
residual activity [2]: 132%
residual activity [7]: 90%
residual activity [8]: 145%

c1ccc(-c2n[nH]cc2-c2ccnc3ccccc23)nc1
residual activity [1]: 104%
residual activity [2]: 105%
residual activity [6]: 86%
residual activity [7]: 86%
residual activity [8]: 132%

N#CC(C#N)=C(N)/C(C#N)=C/c1ccc(O)cc1
residual activity [1]: 91%
residual activity [2]: 85%
residual activity [3]: 120%
residual activity [4]: 86%
residual activity [7]: 87%
residual activity [8]: 126%

CO[C@H]1C[C@@H]2CC[C@@H](C)[C@@](O)(O2)C(=O)C(=O)N2CCCC[C@H]2C(=O)O[C@H]([C@H](C)C[C@@H]2CC[C@@H](O)[C@H](OC)C2)CC(=O)[C@H](C)/C=C(\C)[C@@H](O)[C@@H](OC)C(=O)[C@H](C)C[C@H](C)/C=C/C=C/C=C/1C
residual activity [1]: 99%
residual activity [2]: 98%
residual activity [4]: 105%
residual activity [5]: 118%
residual activity [6]: 137%
residual activity [7]: 80%
residual activity [8]: 95%
residual activity [9]: 112%
residual activity [10]: 95%

O=C1NC(=O)c2cc(Nc3ccc(F)cc3)c(Nc3ccc(F)cc3)cc21
residual activity [1]: 90%
residual activity [2]: 110%
residual activity [3]: 125%
residual activity [4]: 96%
residual activity [5]: 100%
residual activity [6]: 40%
residual activity [7]: 79%
residual activity [8]: 129%
residual activity [9]: 98%
residual activity [10]: 93%

Cc1cncc2cccc(S(=O)(=O)N3CCCN(C(=O)CN)C[C@H]3C)c12
residual activity [3]: 128%
residual activity [4]: 98%
residual activity [7]: 76%
residual activity [8]: 98%

Cc1nc(-c2ccccc2)c(-c2ccncc2)o1
residual activity [1]: 103%
residual activity [2]: 98%
residual activity [3]: 102%
residual activity [4]: 92%
residual activity [5]: 114%
residual activity [6]: 96%
residual activity [7]: 82%
residual activity [8]: 84%
residual activity [9]: 108%
residual activity [10]: 104%

O=C1Nc2ccc(Br)cc2/C1=C\c1cc2c([nH]1)CCCC2
residual activity [1]: 77%
residual activity [2]: 117%
residual activity [3]: 120%
residual activity [5]: 106%
residual activity [6]: 101%
residual activity [8]: 53%
residual activity [9]: 118%
residual activity [10]: 102%

O=C(O)c1ccc2c3c1cccc3c(=O)n1c3ccccc3nc21
residual activity [1]: 22%
residual activity [2]: -4%
residual activity [3]: 18%
residual activity [4]: 4%
residual activity [5]: 77%
residual activity [6]: 27%
residual activity [7]: 77%
residual activity [8]: 32%
residual activity [9]: 102%
residual activity [10]: 88%

CCN(CC)C(=O)c1ccc(Nc2nc(OCC3CCCCC3)c3nc[nH]c3n2)cc1
residual activity [3]: 101%
residual activity [4]: 75%
residual activity [5]: 25%
residual activity [6]: 6%
residual activity [7]: 65%
residual activity [8]: 20%
residual activity [10]: 44%
